Nrf2 ARE act – qHTS of Nrf2 Activators | AREc32 ARE-luciferase reporter (MCF7-derived line), luminescence, 24 h | Potency, µM (top dose mostly 46.1 µM), most hits filed as activators | 0.31% of 410,000 active | AID 624171, 2012; also: nearly all actives have a fitted effect of over 65% in size
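Luciferase luminescence (Steady-Glo, 30 min at room temperature) served as the read-out of ARE activation in AREc32 cells treated with compounds for 24 hr at 37 deg C.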
IL2 activator – qHTS of IL-2 Activators; AID 652025, 2013; activation, % (series mostly up to about 46 µM); 0.065% of 360,000 active; IL-2 activation reporter assay, cell-based qHTS; stimulated with anti-CD3/CD4/CD28 beads; in transgenic mouse T cells; in the data active = activation above about 50%; inconclusive = mostly about 30% to 49%
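Unstimulated transgenic mouse T cells preincubated 60 min with compound, then stimulated with anti-CD3/anti-CD4-coated beads plus anti-CD28 for 18 h at 37 degrees C. IL-2 response read as EGFP and DsRed fluorescence by plate cytometry.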
miR-21 reporter – qHTS Assay for Modulators of miRNAs and/orActivators of miR-21. HeLa miR-21 FLuc reporter, luciferase, 48 h. Potency, µM (top dose mostly 38.3 µM), usual class: activators. 340,000 tested, under 10 active. AID 2288, 2010;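 also: miR-21 action dims this reporter so a rising signal means less miR-21 action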
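Compounds were titrated across several concentrations (up to approximately 40 uM) and incubated 48 hours with HeLa miR-21-FLuc reporter cells (miR-21 target sequence downstream of FLuc, endogenous miR-21). Readout was firefly luciferase luminescence after lytic detection reagent.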
Nrf2 block – Nrf2 qHTS screen for inhibitors; A549 ARE-Fluc reporter, luciferase luminescence, 18-24 h; 2.1% of 360,000 active; AID 504444, 2011; Potency, µM (series often up to 46 µM), usual class: inhibitors; also: nearly all actives have a fitted effect of over 60% in size
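A549 ARE_Fluc cells (5000/well, 5% FBS OPTI-MEM) pre-incubated 2 h, then treated with compounds 18-24 h at 37C/5% CO2 in concentration-response. CellTiter-Fluor viability read first; BugLite luciferase luminescence after 15 min at room temperature gives Nrf2 activity.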
A549 tox – Nrf2 qHTS screen for inhibitors: counterscreen for cytotoxicity | Potency, µM (titrated, usually from 46 µM), usual class: inhibitors | A549 ARE-Fluc cells, CellTiter-Fluor viability, 18-24 h | 0.16% of 390,000 active | AID 504648, 2011
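A549 ARE_Fluc cells in 5% FBS OPTI-MEM were exposed to compounds in concentration-response for 18-24 h at 37 deg C. Viability was read by CellTiter-Fluor fluorescence (Ex 405/Em 525) after 30 min, before the luciferase read.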
ClpP mod – qHTS Assay for Activators of ClpP; purified B. subtilis ClpP, FRET peptide cleavage, 20 min; Potency, µM (top dose mostly 57.5 µM); AID 651965, 2013; 1.9% of 340,000 active; active = well fitted falling curve with a large enough effect; inconclusive = small, poorly fitted or top-dose-only effect; inactive = no such curve, though single readings can be large or run the other way; also: the source files actives as falling curves though it sought activators and does not explain the sign; nearly all actives have a fitted effect of over 65% in size
Target sequence (P80244 whole entry, looked up): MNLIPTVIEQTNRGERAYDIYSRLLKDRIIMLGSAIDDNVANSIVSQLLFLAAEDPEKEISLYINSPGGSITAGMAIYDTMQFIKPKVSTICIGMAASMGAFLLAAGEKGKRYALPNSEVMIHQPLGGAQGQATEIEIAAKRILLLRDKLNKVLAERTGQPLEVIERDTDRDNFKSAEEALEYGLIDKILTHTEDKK
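ClpP 10 microg/mL final, pH 8 Tris/KCl buffer with BSA, glycerol, Tween-20; compound pinned in; FRET-FV substrate; RT 20 min; Ex320/Em430; ΔFRET vs ADEP 5.8 microM, DMSO, no enzyme.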
A number is an active result; – = inactive; ? = inconclusive; · = no result shown; [ ] = another dose, or the depositor's remark. Most compounds without a hit are left out; they make up all but 3.7% or so of the library. Unless noted, calls follow the shape of the dose curve; as a rule, active = well fitted curve in the direction sought with a large enough effect; inconclusive = small, poorly fitted or top-dose-only effect, or another doubt; inactive = no such curve, though single readings can be large; an effect the other way counts as inactive or inconclusive.

SMILES | Nrf2 ARE act | IL2 activator | miR-21 reporter | Nrf2 block | A549 tox | ClpP mod
N#Cc1ccc(/C=C2\C=Cc3ccccc32)cc1 | · | · | · | · | · | –
Cn1cc(S(=O)(=O)N2CCCCCC2)cc1C(=O)N1CCN(c2ccccc2F)CC1 | – | · | – | · | – | –
Cn1c(-c2c(N)n(CCCc3ccccc3)c3nc4ccccc4nc23)nc2ccccc21 | – | – | – | · | ? | –
COc1cc(CN2CCN(CCc3ccccc3)C(CCO)C2)cc(OC)c1 (stereo not drawn) | – | – | – | – | – | 32µM
Cc1ccoc1C(=O)Nc1ccc(CC(=O)O)cc1 | – | – | ? | 1µM | – | –
COc1ccc(S(=O)(=O)N2CCN(CC(=O)c3[nH]c(C)c(C(C)=O)c3C)CC2)cc1OC | – | – | · | – | – | –
Nc1c(C(=O)NCc2ccco2)c2nc3ccccc3nc2n1CCc1ccc(F)cc1 | ? | – | – | ? | – | 16µM
CCNC(=S)N1CCN(c2nc(-c3cccc(OC)c3)cs2)CC1 | – | – | – | ? | – | –
COc1cccc(-c2sc3ccc(OC)cc3c2-c2ccc(O)cc2)c1 | – | – | · | – | – | 28µM
O=C1c2ccccc2C(=O)N1c1cccc(Cl)c1 | · | · | · | – | – | ·
CSc1cccc(NC(=O)C2CCN(S(=O)(=O)c3ccc4c(c3)NC(=O)CO4)CC2)c1 | – | – | – | 23µM | – | –
COc1ccc(NC(=O)c2cc3c(-c4ccc(OC)c(OC)c4)nn(C)c3s2)cc1OC | – | – | – | 12µM | – | –
CCC(=O)N1c2ccccc2CC1C(=O)NCc1cccc(OC)c1OC (stereo not drawn) | – | · | – | · | – | –
O=C(c1ccc2c(c1)OCO2)C1CCCN(Cc2cccn2-c2cccnc2)C1 (stereo not drawn) | – | – | – | – | – | 35µM
Cc1cc(C)n2nc3nc4c(cc3c2n1)CCCC4 | – | – | – | ? | – | 13µM
CC(C)Cn1c(SCc2cccc(F)c2)nc2ccsc2c1=O | – | · | – | – | – | –
CCOc1ccc(NC(=O)CSc2nnc(-c3ccccc3Cl)n2Cc2ccco2)cc1 | – | – | – | · | – | 18µM
COCCNC(=O)c1c(N)n(CCCn2ccnc2)c2nc3ccccc3nc12 | – | – | – | – | ? | 16µM
COc1cccc(CN(C)C(=O)c2ccc(Cl)c(S(=O)(=O)N3CCCCCC3)c2)c1OC | – | – | · | 18µM | – | –
CCN(Cc1ccccc1)C(=O)c1cccc(S(=O)(=O)N2CCN(c3ccc(F)cc3)CC2)c1 | – | – | · | 15µM | – | –
Cc1cccc(-c2nnc(-c3ccc(N)cc3)o2)c1 | – | – | – | ? | – | 28µM
CCOc1ccc(N2C(=O)C3C(C2=O)C3(c2ccccc2)c2ccccc2)cc1 (stereo not drawn) | – | – | ? | ? | – | –
COc1cccc(-c2csc(N3CCN(C(=S)Nc4cccc(Cl)c4)CC3)n2)c1 | – | – | – | 18.4µM | – | –
Cc1ccc(-c2nc3ccccc3n2C)o1 | – | – | – | ? | – | 16µM
O=C(Cc1ccc(OCCC2CCCCC2)cc1)NO | · | · | · | · | · | –
SMILES | Nrf2 ARE act | IL2 activator | miR-21 reporter | Nrf2 block | A549 tox | ClpP mod
COc1ccc(-c2cc(-c3ccccc3)c(C#N)c(SCC(O)CS(=O)(=O)Cc3ccc(Cl)cc3)n2)cc1 (stereo not drawn) | – | · | – | – | – | –
COc1cc(C(=O)Nc2ccc3oc(-c4ccccc4)nc3c2)cc(OC)c1OC | – | · | ? | 21µM | ? | –
CCc1ccc2oc(-c3cc(N)ccc3O)nc2c1 | 4.5µM | – | – | ? | – | –
Cc1ccc(Cn2c(C)c3cnn(CC(=O)N4CCN(c5ccc(F)cc5)CC4)c(=O)c3c2C)cc1 | – | · | – | ? | – | –
COc1ccc(OC2CCN(S(=O)(=O)c3ccc(C(C)=O)cc3)CC2)cc1 | – | – | – | 21µM | – | –
CCc1ccccc1NC(=O)C1CCN(S(=O)(=O)c2ccc3[nH]c(=O)ccc3c2)CC1 | – | · | – | · | – | –
c1ccc(-c2sc3ccccc3c2-c2ccc(OCCN3CCOCC3)cc2)cc1 | – | – | · | – | – | 32µM
CCN(Cc1ccccc1)c1ccccc1 | – | – | · | – | – | –
CCc1ccc2oc(-c3ccc(NC(=O)c4cc(OC)c(OC)c(OC)c4)cc3)nc2c1 | – | · | – | – | – | –
CCOc1ccc(NC(=O)Cn2c(=O)cc(C)c3c(C)nn(-c4ccc(CC)cc4)c32)cc1 | – | · | – | ? | – | –
CCO[C@@H]1OC(C(=O)NCc2ccccc2)=C[C@H](c2ccc(C(F)(F)F)cc2)[C@H]1CCCO | – | – | – | 13µM | 16µM | –
COc1ccc2oc(C(=O)OCC(=O)NC(=O)NC(C)C)c(C)c2c1 | – | – | – | – | – | 32µM
O=C(CSc1nnc(-c2ccncc2)n1Cc1ccco1)Nc1ccccc1Cl | – | – | – | – | – | –
Brc1ccc2c(ccc[n+]2CCc2ccccc2)c1 | · | · | · | · | · | –
CCCCN1C(=O)/C(=C/C=C2\Oc3ccccc3N2CC)SC1=S | – | – | – | – | ? | –
NS(=O)(=O)c1cccc(NC(=O)c2cc(=O)c3ccccc3o2)c1 | 13µM | – | – | – | – | ·
COc1ccc(-n2c(N)c(C(=O)NCc3ccco3)c3nc4ccccc4nc32)cc1OC | – | – | – | – | – | ·
Cc1ccc(Nc2nc3ccccc3c3nnc(C)n23)c(C)c1 | – | · | – | – | – | –
CC1(C)CC(=O)C=C(C(=O)N2CCCC(C(=O)c3cccc(C(F)(F)F)c3)C2)O1 (stereo not drawn) | – | – | – | 9.2µM | ? | –
COC(=O)c1cc(NC(=O)c2cc(C(C)(C)C)nn2Cc2ccc(F)cc2)ccc1N1CCOCC1 | – | – | ? | 13µM | – | –
COc1ccc(C(=O)/C=C/c2ccc(OC)c(Cn3nnc4ccccc43)c2)cc1 | –[9.22 µM] | – | – | 21µM | ? | –
CCOc1ccc(-c2c(C)nn3c(C)c(C(=O)NCCc4ccccc4)cnc23)cc1OCC | – | · | – | – | – | –
O=C(COc1ccccc1)NCCc1csc(-c2ccc(Cl)cc2)n1 | – | · | – | · | – | –
Brc1ccc(N/N=C(/N=Nc2nn[nH]n2)c2ccccc2)cc1 | – | – | ? | 10.3µM | ? | –
COc1cccc(-c2csc(N3CCN(C(=S)NCC(C)C)CC3)n2)c1 | – | – | – | 18.4µM | – | ·
COc1cccc(CN(C)C(=O)c2ccc3c(=O)n4c(nc3c2)CCC4)c1OC | – | – | – | ? | – | –

High-throughput results (PubChem BioAssay)
